Measurements from PubChem BioAssay (Tox21).
Inconclusive results are not listed. Active and inactive are the calls of the source. Calls follow the shape of the dose curve; as a rule, active = well fitted curve in the direction sought with a large enough effect in the repeat runs; inconclusive = weak or mixed curves; inactive = no such curve, though single readings can be large; an effect the other way counts as inactive or inconclusive.

Key:
[1] = qHTS RealTime-Glo MT Cell Viability Assay in HepG2 cells - 24 hour (AID 1224867); also: nearly all actives have a fitted effect of over 50% in size
In short: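 HepG2 cells were seeded at 600 cells/well together with NanoLuc luciferase and a cell-permeant prosubstrate, preincubated 5 h at 37 C/5% CO2, then pin-dosed with compounds in DMSO. Nonlytic luminescence from viable cells was read at each time point.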

[2] = qHTS RealTime-Glo MT Cell Viability Assay in HEK293 cells - 32 hour (AID 1224868); also: top concentration of the series differs between compounds; nearly all actives have a fitted effect of over 50% in size
In short: (§1)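 HEK293 cells were seeded at 600 cells/well together with NanoLuc luciferase and cell-permeant prosubstrate, preincubated 5 h at 37 C/5% CO2, then given compound in DMSO by pintool. Luminescence from viable-cell prosubstrate reduction was read repeatedly over 40 h.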

[3] = A CellTox Green Cytotoxicity Assay to monitor cytotoxicity in HEK293 cells - 0 hour (AID 1224869); also: nearly all actives have a fitted effect of over 50% in size
In short: (§2)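 HEK293 cells, 600/well, were preincubated 5 hours and then exposed to compounds at 37 C for up to 40 hours. A cell-impermeant cyanine dye staining dead-cell DNA was read by fluorescence at 0, 8, 16, 24, 32 and 40 h time points.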

[4] = qHTS RealTime-Glo MT Cell Viability Assay in HepG2 cells - 40 hour (AID 1224870); also: nearly all actives have a fitted effect of over 50% in size
In short: (§3)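 HepG2 cells (600/well) mixed with RealTime-Glo MT reagent, settled 5 h at 37 C/5% CO2 before compound addition. Nonlytic NanoLuc luminescence from viable-cell prosubstrate reduction read repeatedly during 40 h treatment at 37 C.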

[5] = A CellTox Green Cytotoxicity Assay to monitor cytotoxicity in HEK293 cells - 40 hour (AID 1224871); also: nearly all actives have a fitted effect of over 45% in size
In short: as §2

[6] = qHTS RealTime-Glo MT Cell Viability Assay in HEK293 cells - 16 hour (AID 1224872)
In short: as §1

[7] = qHTS RealTime-Glo MT Cell Viability Assay in HEK293 cells - 40 hour (AID 1224874); settings: RealTime-Glo luminescence, active compounds read low; also: nearly all actives have a fitted effect of over 50% in size
In short: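 600 cells/well were plated with the nonlytic NanoLuc/prosubstrate reagent, pre-incubated 5 h, then given 23 nL of compound in DMSO. Incubation at 37 C for 40 h, with luminescence from viable-cell-reduced substrate read repeatedly from 0 h.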

[8] = A CellTox Green Cytotoxicity Assay to monitor cytotoxicity in HEK293 cells - 24 hour (AID 1224875); also: nearly all actives have a fitted effect of over 45% in size; also: potency is read from the fitted curve at half-maximal effect; as to activity change: series mostly up to about 77 µM
In short: as §2

[9] = A CellTox Green Cytotoxicity Assay to monitor cytotoxicity in HepG2 cells - 16 hour (AID 1224876); also: nearly all actives have a fitted effect of over 45% in size; also: potency is read from the fitted curve at half-maximal effect
In short: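 HepG2 cells, 600/well, preincubated 5 h with CellTox Green dye, then exposed to Tox21 compounds in DMSO at 37 C for up to 40 h. Dead-cell DNA fluorescence read at the indicated time point.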

[10] = qHTS RealTime-Glo MT Cell Viability Assay in HepG2 cells - 8 hour (AID 1224873); also: nearly all actives have a fitted effect of over 55% in size
In short: as §3
% is scaled to controls: 0 for no effect and ±100 for the full control effect.

CCCCCCCCS(=O)(=O)O
inactive: outcome [1] | outcome [2] | outcome [3] | outcome [4] | Potency [5] | outcome [6] | max response [7] -0.584% | Potency [8] | Potency [9]

CCCCNCC
inactive: outcome [1] | outcome [2] | outcome [3] | outcome [4] | Potency [5] | outcome [6] | max response [7] -1.39% | Potency [8] | Potency [9]

CC(=O)SC[C@@H](C)C(=O)N1CCC[C@H]1C(=O)N[C@@H](Cc1ccccc1)C(=O)O
inactive: outcome [1] | outcome [2] | outcome [3] | outcome [4] | Potency [5] | outcome [6] | max response [7] 3.03% | Potency [8] | Potency [9]

c1cc2ccc3ccc4ccc5cccc6c(c1)c2c3c4c56
inactive: activity change, negative = cytotoxicity [1] -0.157% [at 2.72 µM] | activity change, negative = cytotoxic [2] 0.861% [at 2.72 µM] | cytotoxicity [3] -4.63% [at 2.72 µM] | activity change, negative = cytotoxic [4] -2.6% [at 2.72 µM] | cytotoxicity increase [5] -13.8% [at 2.72 µM] | activity change, negative = cytotoxicity [6] -0.658% [at 2.72 µM] | viability change, negative = cytotoxic [10] 0.803% [at 2.72 µM] | activity change [8] -12.1% [at 2.72 µM, active compounds read high] | cytotoxicity increase [9] -15.3% [at 2.72 µM]

CC(=O)c1ccc(O)c(C(N)=O)c1
inactive: outcome [1] | outcome [2] | outcome [3] | outcome [4] | Potency [5] | outcome [6] | Potency [8] | Potency [9]

CC(=O)OC1CCC(C(C)(C)C)CC1 (stereo not drawn)
inactive: outcome [1] | outcome [2] | outcome [3] | outcome [4] | Potency [5] | outcome [6] | max response [7] 0.815% | Potency [8] | Potency [9]

O=C[C@@H](O)[C@H](O)[C@H](O)CO
inactive: outcome [1] | outcome [2] | outcome [3] | outcome [4] | Potency [5] | outcome [6] | max response [7] -1.95% | Potency [8] | Potency [9]

CC(=O)OCC(=O)[C@@]1(O)CC[C@H]2[C@@H]3CCC4=CC(=O)C=C[C@]4(C)[C@H]3[C@@H](O)C[C@@]21C
inactive: outcome [1] | outcome [2] | outcome [3] | outcome [4] | Potency [5] | outcome [6] | max response [7] -2.13% | Potency [8] | Potency [9]

C=CCOC(=O)CCCCCCCC
inactive: outcome [1] | outcome [2] | outcome [3] | outcome [4] | Potency [5] | outcome [6] | max response [7] 16% | Potency [8] | Potency [9]

N[C@H]1C(O)O[C@H](CO)[C@@H](O)[C@@H]1O (stereo partly drawn)
inactive: outcome [1] | outcome [2] | outcome [3] | outcome [4] | Potency [5] | outcome [10] | Potency [8] | Potency [9]

CCCOc1ccc(C(=O)OCCN(CC)CC)cc1N
inactive: outcome [1] | outcome [2] | outcome [3] | outcome [4] | Potency [5] | outcome [6] | max response [7] 0.981% | Potency [8] | Potency [9]

C=CC(=O)OCCOCCOCC
inactive: outcome [1] | outcome [2] | outcome [3] | outcome [4] | Potency [5] | outcome [6] | max response [7] 21.6% | Potency [8] | Potency [9]

CC/C=C\CCCCCCCCCCOC(C)=O
inactive: outcome [1] | outcome [2] | outcome [3] | outcome [4] | Potency [5] | outcome [6] | Potency [8] | Potency [9]

Cc1ccc(N)nc1
inactive: outcome [1] | outcome [2] | outcome [3] | outcome [4] | Potency [5] | outcome [6] | outcome [10] | Potency [8] | Potency [9]

NS(=O)(=O)c1cc2c(cc1C(F)(F)F)NCNS2(=O)=O
inactive: outcome [1] | outcome [2] | outcome [3] | outcome [4] | Potency [5] | outcome [6] | outcome [10] | Potency [8] | Potency [9]

COC(=O)N/N=C/c1c[n+]([O-])c2ccccc2[n+]1[O-]
active: Potency [8] 21.3 µM | Potency [9] 23.9 µM
inactive: outcome [1] | outcome [2] | outcome [3] | outcome [4] | outcome [6] | outcome [10] | max response [7] 5.36%

CC(C)(C)OC=O
inactive: outcome [1] | outcome [2] | outcome [3] | outcome [4] | Potency [5] | outcome [6] | max response [7] 8.37% | Potency [8] | Potency [9]

CCOC(=O)COc1ccc2c(C)c(CCN(CC)CC)c(=O)oc2c1Cl
inactive: outcome [1] | outcome [2] | outcome [3] | outcome [4] | Potency [5] | outcome [10] | max response [7] 1.31% | Potency [8] | Potency [9]

COC(=O)c1cc(Cl)c(NC(C)=O)cc1OC
inactive: outcome [1] | outcome [2] | outcome [3] | outcome [4] | Potency [5] | outcome [6] | outcome [10] | Potency [8] | Potency [9]

CCc1ncc(C)[nH]1
inactive: outcome [1] | outcome [2] | outcome [3] | outcome [4] | Potency [5] | outcome [6] | Potency [8] | Potency [9]

CCOc1ccccc1OCCN[C@H](C)Cc1ccc(OC)c(S(N)(=O)=O)c1
inactive: outcome [1] | outcome [2] | outcome [3] | outcome [4] | Potency [5] | outcome [6] | Potency [8] | Potency [9]

CCCCCCCOC(C)=O
inactive: outcome [1] | outcome [2] | outcome [3] | outcome [4] | outcome [6] | outcome [10] | max response [7] -2.34% | Potency [8] | Potency [9]
